39 sequences from publication PMC10812921, “Transcriptional Coactivator BOB1 (OBF1, OCA-B) Modulates the Specificity of DNA Recognition by the POU-Domain Factors OCT1 and OCT2 in a Monomeric Configuration” can be followed below.

Sequence of POU1 (OCT1 POU domain) (P14859 260-458): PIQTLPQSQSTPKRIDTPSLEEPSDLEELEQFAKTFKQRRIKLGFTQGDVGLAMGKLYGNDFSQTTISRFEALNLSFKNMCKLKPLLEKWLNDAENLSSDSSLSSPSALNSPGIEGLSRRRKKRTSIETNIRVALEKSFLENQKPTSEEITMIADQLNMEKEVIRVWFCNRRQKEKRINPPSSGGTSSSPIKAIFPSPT

In one assay the target is POU1 (OCT1 POU domain) (human, UniProt P14859 260-458). Description: EMSA-SELEX-seq; no BOB1; 20 mM Tris-HCl pH 7.6, 140 mM NaCl, 10% glycerol, 0.5 mM EDTA, 0.05% Triton X-100, 0.1 mg/mL BSA, 0.1 mg/mL poly(dI-dC), 5 mM DTT, room temperature, 20 min; high values mean tight binding. As to conditions: protein: recombinant; dsDNA, one strand shown. The method, boiled down:
(§1)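 Tagged POU-domain proteins were expressed in E. coli BL21, purified under denaturing conditions and renatured. Then 30 ng was mixed with 300 ng of a PCR-amplified double-stranded random 35-nt library, with or without 28 ng coactivator protein, in 20 μL Tris–HCl pH 7.6 binding buffer for 20 min at RT. Complex bands were cut from native 6% PAGE, eluted and PCR-amplified over four rounds, then Illumina-sequenced. Binding preference is the percentage of sequenced 8-mers matching a motif pattern.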
Regarding ATGAAAAT, the binding signal was 0.373 % of ANNNNAAN 8-mers.
Consider AGACAAAG, for which the binding signal is 0.0404 % of ANNNNAAN 8-mers.
As for ATCATAAA, the binding signal is 0.0736 % of ANNNNAAN 8-mers.
Same read-out and setting: the same measure for AAAGTAAC: 0.0439 % of ANNNNAAN 8-mers; for AGAAAAAC: 0.04 % of ANNNNAAN 8-mers.
The same measure, in the same setting: in the case of AGTATAAA it was 0.0744 % of ANNNNAAN 8-mers.
With AGGATAAT, the binding signal is 0.168 % of ANNNNAAN 8-mers.
Take ATTCTAAT: the binding signal was 0.448 % of ANNNNAAN 8-mers.
Take AAAAGAAA: the binding signal is 0.106 % of ANNNNAAN 8-mers.
The same measure, in the same setting: in the case of AATGGAAC it was 0.0439 % of ANNNNAAN 8-mers; in that of AACTGAAT, 0.0885 % of ANNNNAAN 8-mers; in that of AACGCAAG, 0.016 % of ANNNNAAN 8-mers.
Still for that read-out and setting: in the case of ACCCTAAT it was 0.037 % of ANNNNAAN 8-mers; in that of ACTCGAAT, 0.0484 % of ANNNNAAN 8-mers; in that of ATGGTAAA, 0.182 % of ANNNNAAN 8-mers.
Same read-out and setting: in the case of ATGATAAA it was 0.104 % of ANNNNAAN 8-mers.
With ACCTAAAC, the binding signal is 0.013 % of ANNNNAAN 8-mers.
The same measure, in the same setting: the same measure for AATCGAAG: 0.0408 % of ANNNNAAN 8-mers; for AAAAAAAA: 0.11 % of ANNNNAAN 8-mers.
Regarding ATCATAAT, the binding signal was 0.131 % of ANNNNAAN 8-mers.
The same measure, in the same setting: the same measure for AGTGAAAC: 0.0282 % of ANNNNAAN 8-mers; for AGGTTAAA: 0.0545 % of ANNNNAAN 8-mers.
As for AAACCAAT, the binding signal was 0.0336 % of ANNNNAAN 8-mers.
For AACGTAAG, the binding signal was 0.0301 % of ANNNNAAN 8-mers.
Turning to ACTACAAG, the binding signal is 0.0194 % of ANNNNAAN 8-mers.
Regarding AGAGGAAA, the binding signal was 0.069 % of ANNNNAAN 8-mers.
On the same count and under the same terms, the same measure for ATTACAAC: 0.0313 % of ANNNNAAN 8-mers.
Same read-out and setting: the same measure for AAGTGAAC: 0.0233 % of ANNNNAAN 8-mers.
On the same count and under the same terms, the same measure for AAGGAAAT: 0.199 % of ANNNNAAN 8-mers; for ACCGCAAT: 0.0164 % of ANNNNAAN 8-mers; for ATCGCAAA: 0.0515 % of ANNNNAAN 8-mers.
AGGTGAAC: the binding signal was 0.021 % of ANNNNAAN 8-mers.
Same read-out and setting: the same measure for AATACAAG: 0.0637 % of ANNNNAAN 8-mers; for AGACCAAA: 0.0179 % of ANNNNAAN 8-mers.
On the same count and under the same terms, the same measure for AAACAAAG: 0.114 % of ANNNNAAN 8-mers; for AACTCAAT: 0.0378 % of ANNNNAAN 8-mers; for ATTATAAT: 0.94 % of ANNNNAAN 8-mers.
Still for that read-out and setting: the same measure for ACGCAAAT: 0.564 % of ANNNNAAN 8-mers; for ACACAAAA: 0.0454 % of ANNNNAAN 8-mers.

The target in another assay is T1, POU2 (OCT2 POU domain) (human, UniProt P09086 175-386).
T1 sequence: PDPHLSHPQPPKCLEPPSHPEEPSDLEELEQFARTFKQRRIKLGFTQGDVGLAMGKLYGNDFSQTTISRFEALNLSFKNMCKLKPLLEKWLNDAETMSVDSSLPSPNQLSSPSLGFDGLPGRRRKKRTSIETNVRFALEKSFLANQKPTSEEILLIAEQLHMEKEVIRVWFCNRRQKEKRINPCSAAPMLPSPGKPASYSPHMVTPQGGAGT
The description is as above. As to conditions: protein: recombinant; dsDNA, one strand shown. An outline of the steps:
as §1
ATGAAAAT: the binding signal was 0.304 % of ANNNNAAN 8-mers.
As to AGACAAAG, the binding signal is 0.0374 % of ANNNNAAN 8-mers.
On the same count and under the same terms, in the case of ATCATAAA it was 0.0944 % of ANNNNAAN 8-mers; in that of AAAGTAAC, 0.0437 % of ANNNNAAN 8-mers; in that of AGAAAAAC, 0.0368 % of ANNNNAAN 8-mers.
The same measure, in the same setting: the same measure for AGTATAAA: 0.08 % of ANNNNAAN 8-mers.
On the same count and under the same terms, the same measure for AGGATAAT: 0.209 % of ANNNNAAN 8-mers.
Consider ATTCTAAT, for which the binding signal is 0.532 % of ANNNNAAN 8-mers.
Still for that read-out and setting: in the case of AAAAGAAA it was 0.084 % of ANNNNAAN 8-mers; in that of AATGGAAC, 0.0466 % of ANNNNAAN 8-mers.
Turning to AACTGAAT, the binding signal is 0.108 % of ANNNNAAN 8-mers.
Turning to AACGCAAG, the binding signal is 0.0219 % of ANNNNAAN 8-mers.
For ACCCTAAT, the binding signal is 0.0518 % of ANNNNAAN 8-mers.
For the sequence ACTCGAAT, the binding signal was 0.0518 % of ANNNNAAN 8-mers.
Same read-out and setting: in the case of ATGGTAAA it was 0.191 % of ANNNNAAN 8-mers; in that of ATGATAAA, 0.131 % of ANNNNAAN 8-mers.
Take ACCTAAAC: the binding signal was 0.0178 % of ANNNNAAN 8-mers.
Take AATCGAAG: the binding signal was 0.0547 % of ANNNNAAN 8-mers.
The same measure, in the same setting: in the case of AAAAAAAA it was 0.193 % of ANNNNAAN 8-mers.
Still for that read-out and setting: the same measure for ATCATAAT: 0.164 % of ANNNNAAN 8-mers; for AGTGAAAC: 0.0178 % of ANNNNAAN 8-mers; for AGGTTAAA: 0.0731 % of ANNNNAAN 8-mers.
On the same count and under the same terms, the same measure for AAACCAAT: 0.0265 % of ANNNNAAN 8-mers; for AACGTAAG: 0.0351 % of ANNNNAAN 8-mers.
Turning to ACTACAAG, the binding signal was 0.0201 % of ANNNNAAN 8-mers.
Same read-out and setting: in the case of AGAGGAAA it was 0.0667 % of ANNNNAAN 8-mers; in that of ATTACAAC, 0.042 % of ANNNNAAN 8-mers.
Regarding AAGTGAAC, the binding signal is 0.0305 % of ANNNNAAN 8-mers.
Consider AAGGAAAT, for which the binding signal was 0.157 % of ANNNNAAN 8-mers.
On the same count and under the same terms, the same measure for ACCGCAAT: 0.019 % of ANNNNAAN 8-mers; for ATCGCAAA: 0.0478 % of ANNNNAAN 8-mers.
The same measure, in the same setting: the same measure for AGGTGAAC: 0.0259 % of ANNNNAAN 8-mers.
The same measure, in the same setting: in the case of AATACAAG it was 0.0662 % of ANNNNAAN 8-mers; in that of AGACCAAA, 0.0213 % of ANNNNAAN 8-mers; in that of AAACAAAG, 0.0742 % of ANNNNAAN 8-mers.
Take AACTCAAT: the binding signal is 0.0437 % of ANNNNAAN 8-mers.
Still for that read-out and setting: in the case of ATTATAAT it was 1.04 % of ANNNNAAN 8-mers; in that of ACGCAAAT, 0.409 % of ANNNNAAN 8-mers; in that of ACACAAAA, 0.0374 % of ANNNNAAN 8-mers.

The target of another assay is POU1 (OCT1 POU domain);BOB1 (OBF1, OCA-B) (human;human, UniProt P14859;Q16633 260-458;1-256, |). Description: EMSA-SELEX-seq; with BOB1 (ternary complex band); 20 mM Tris-HCl pH 7.6, 140 mM NaCl, 10% glycerol, 0.5 mM EDTA, 0.05% Triton X-100, 0.1 mg/mL BSA, 0.1 mg/mL poly(dI-dC), 5 mM DTT, room temperature, 20 min; high values mean tight binding. To be noted: protein: recombinant;recombinant; copies: 1;1; dsDNA, one strand shown. An outline of the steps: as §1
As for ATGAAAAT, the binding signal was 0.619 % of ANNNNAAN 8-mers.
Take AGACAAAG: the binding signal is 0.0558 % of ANNNNAAN 8-mers.
On the same count and under the same terms, the same measure for ATCATAAA: 0.0425 % of ANNNNAAN 8-mers.
Still for that read-out and setting: in the case of AAAGTAAC it was 0.0605 % of ANNNNAAN 8-mers; in that of AGAAAAAC, 0.0519 % of ANNNNAAN 8-mers; in that of AGTATAAA, 0.0585 % of ANNNNAAN 8-mers.
Still for that read-out and setting: in the case of AGGATAAT it was 0.0952 % of ANNNNAAN 8-mers.
Turning to ATTCTAAT, the binding signal was 0.12 % of ANNNNAAN 8-mers.
Still for that read-out and setting: in the case of AAAAGAAA it was 0.119 % of ANNNNAAN 8-mers.
Regarding AATGGAAC, the binding signal was 0.0449 % of ANNNNAAN 8-mers.
The same measure, in the same setting: in the case of AACTGAAT it was 0.0562 % of ANNNNAAN 8-mers.
On the same count and under the same terms, in the case of AACGCAAG it was 0.0222 % of ANNNNAAN 8-mers; in that of ACCCTAAT, 0.0273 % of ANNNNAAN 8-mers; in that of ACTCGAAT, 0.0402 % of ANNNNAAN 8-mers.
For ATGGTAAA, the binding signal was 0.105 % of ANNNNAAN 8-mers.
Still for that read-out and setting: the same measure for ATGATAAA: 0.0644 % of ANNNNAAN 8-mers; for ACCTAAAC: 0.0211 % of ANNNNAAN 8-mers.
Same read-out and setting: the same measure for AATCGAAG: 0.0531 % of ANNNNAAN 8-mers.
The same measure, in the same setting: the same measure for AAAAAAAA: 0.174 % of ANNNNAAN 8-mers; for ATCATAAT: 0.0706 % of ANNNNAAN 8-mers; for AGTGAAAC: 0.0324 % of ANNNNAAN 8-mers.
Take AGGTTAAA: the binding signal was 0.0578 % of ANNNNAAN 8-mers.
On the same count and under the same terms, in the case of AAACCAAT it was 0.0437 % of ANNNNAAN 8-mers; in that of AACGTAAG, 0.0336 % of ANNNNAAN 8-mers.
On the same count and under the same terms, in the case of ACTACAAG it was 0.0183 % of ANNNNAAN 8-mers; in that of AGAGGAAA, 0.0687 % of ANNNNAAN 8-mers.
With ATTACAAC, the binding signal was 0.0258 % of ANNNNAAN 8-mers.
As to AAGTGAAC, the binding signal is 0.0254 % of ANNNNAAN 8-mers.
On the same count and under the same terms, the same measure for AAGGAAAT: 0.288 % of ANNNNAAN 8-mers; for ACCGCAAT: 0.0199 % of ANNNNAAN 8-mers; for ATCGCAAA: 0.0816 % of ANNNNAAN 8-mers.
The same measure, in the same setting: the same measure for AGGTGAAC: 0.0222 % of ANNNNAAN 8-mers.
On the same count and under the same terms, the same measure for AATACAAG: 0.0675 % of ANNNNAAN 8-mers.
In the case of AGACCAAA, the binding signal was 0.0246 % of ANNNNAAN 8-mers.
On the same count and under the same terms, the same measure for AAACAAAG: 0.165 % of ANNNNAAN 8-mers; for AACTCAAT: 0.0289 % of ANNNNAAN 8-mers.
Same read-out and setting: the same measure for ATTATAAT: 0.163 % of ANNNNAAN 8-mers; for ACGCAAAT: 1.27 % of ANNNNAAN 8-mers.
Same read-out and setting: in the case of ACACAAAA it was 0.0644 % of ANNNNAAN 8-mers.
